{"source": "PubChem BioAssay (EPA / NIEHS)", "note": "Records with an inconclusive call do not appear. Calls of active or inactive are those of the source. The calls were made as follows: active = hit-call score of the fitted dose curve at least 0.9, where 1 is the maximum; inconclusive = response in the unintended direction; inactive = score below 0.9."}
{"target": "Nuclear receptor subfamily 1 group I member 2 (Homo sapiens) (UniProt O75469)", "sequence (O75469 whole entry, looked up)": "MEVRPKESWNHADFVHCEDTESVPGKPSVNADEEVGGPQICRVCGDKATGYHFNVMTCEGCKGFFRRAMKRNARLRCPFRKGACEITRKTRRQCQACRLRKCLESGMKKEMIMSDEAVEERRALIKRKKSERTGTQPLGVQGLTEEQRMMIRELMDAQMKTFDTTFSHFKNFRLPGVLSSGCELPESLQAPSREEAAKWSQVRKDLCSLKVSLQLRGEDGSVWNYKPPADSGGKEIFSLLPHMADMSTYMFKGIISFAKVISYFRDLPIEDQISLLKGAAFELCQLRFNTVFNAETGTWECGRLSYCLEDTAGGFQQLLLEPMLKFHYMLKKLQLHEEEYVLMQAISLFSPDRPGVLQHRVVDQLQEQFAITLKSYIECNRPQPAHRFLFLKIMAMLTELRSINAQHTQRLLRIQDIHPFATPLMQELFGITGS", "test": "ATG_PXR_TRANS: Attagene TRANS-FACTORIAL HepG2 Assay for human Pregnane X Receptor (PXR) (AID 2283008)", "description": "ATG_TRANS is a cell-based, multiplexed-readout assay that uses HepG2, a human liver cell line, with measurements taken at 24 hours after chemical dosing in a 24-well plate.ATG_PXR_TRANS is one of 30 assay component(s) measured or calculated from the ATG_TRANS assay. It is designed to make measurements of mRNA induction, a form of inducible reporter, as detected with fluorescence intensity signals by Reverse transcription polymerase chain reaction (RT-PCR) and Capillary electrophoresis technology.Data from the assay component ATG_PXR_TRANS was analyzed into 1 assay endpoint. This assay endpoint, ATG_PXR_TRANS, was analyzed in the positive analysis fitting direction relative to DMSO as the negative control and baseline of activity. Using a type of inducible reporter, measures of mRNA for gain-of-signal activity can be used to understand the reporter gene at the transcription factor-level as they relate to the gene NR1I2. Furthermore, this assay endpoint can be referred to as a primary readout, because this assay has produced multiple assay endpoints where this one serves a reporter gene function. To generalize the intended target to other relatable targets, this assay endpoint is annotated to the nuclear receptor intended target family, where the subfamily is non-steroidal.\nHuman liver HepG2 cells are transiently transfected with multiple reporter transcription units (MRTUs) in 6-well plates using FuGene 6 reagent (Roche; 3 ml FuGene/1 mg DNA). The MRTU constructs are regulated by a cis-regulating element (promoter). […] A major difference between the CIS and TRANS system is that in CIS activities of endogenous TFs are measured, whereas the TRANS assay evaluates changes in activities of exogenous, chimeric NR-Gal4 proteins. […] At the end of 24 hour incubation, total RNA was isolated using TriZol reagent (Invitrogen). The isolated RNA is then reverse-transcribed using oligo(dT) primer and Mo-MLV reverse transcriptase (Invitrogen) with DNAse I (Ambion) treatment for 30 min. The one-tenth of the produced cDNA was amplified by PCR using Taq DNA polymerase (Invitrogen) and two reporter sequence-specific primers. The PCR products were fluorescently labeled by primer extension with 6-arboxyfluorescein (6-FAM) 5'-labeled reporter sequence-specific primer (2 min at 95 C, 20 s at 68 C and 10 min at 72 C) and these products were digested with 5U of HpaI (New England Biolabs) for 2h at 37 C. The fragments were purified using Qiaquick PCR columns (Qiagen), analyzed on an ABI 3130xL genetic analyzer (Applied Biosystems) with peak positions identified by using a set of X-rhodamine (ROX)-labeled MapMarker1000 molecular weight standards (BioVentures). The raw capillary electrophoresis data was processed using Attagraph software (Attagene)."}
{"smiles": "Cc1cccc(Nc2ccccc2)c1", "outcome": "inactive"}
{"smiles": "CCOC(=O)CCc1ccccc1", "outcome": "inactive"}
{"smiles": "Cc1cc(C)nc(NS(=O)(=O)c2ccc(N)cc2)n1", "outcome": "inactive"}
{"smiles": "O=C(O)CNc1ccccc1", "AC50": "27.3 µM (active)"}
{"smiles": "CCC(C)c1cc([N+](=O)[O-])cc([N+](=O)[O-])c1OC(=O)OC(C)C", "note": "(stereo not given)", "AC50": "1.58 µM (active)"}
{"smiles": "CCCCOC(=O)CCCCCCCC(=O)OCCCC", "outcome": "inactive"}
{"smiles": "C=C(C)C(=O)OCCOCCOCCOCCOC(=O)C(=C)C", "outcome": "inactive"}
{"smiles": "CC(C)(C)C1=CC(=O)C(C(C)(C)C)=CC1=O", "AC50": "5.78 µM (active)"}
{"smiles": "CC/C=C\\CC/C=C/CO", "outcome": "inactive"}
{"smiles": "CCN(CC)C(=O)N(CC)CC", "outcome": "inactive"}
{"smiles": "CC(Oc1cc(Cl)ccc1Cl)C(=O)O", "note": "(stereo not given)", "outcome": "inactive"}
{"smiles": "CS(C)=O", "outcome": "inactive"}
{"smiles": "Brc1ccc(Br)c(Br)c1", "outcome": "inactive"}
{"smiles": "CC(C)CCOC(=O)c1ccccc1", "outcome": "inactive"}
{"smiles": "c1ccc(Oc2ccccc2)cc1", "outcome": "inactive"}
{"smiles": "CCCC(=O)c1ccccc1", "outcome": "inactive"}
{"smiles": "COc1cc(CCC(C)=O)ccc1O", "outcome": "inactive"}
{"smiles": "O=[N+]([O-])c1ccc(O)cc1C(F)(F)F", "outcome": "inactive"}
{"smiles": "COc1ccc(N)c([N+](=O)[O-])c1", "outcome": "inactive"}
{"smiles": "CCOC(=O)C1OC1c1ccccc1", "note": "(stereo not given)", "outcome": "inactive"}
{"smiles": "COC(=O)Nc1ccc(Cl)c(Cl)c1", "outcome": "inactive"}
{"smiles": "C=Cc1ccncc1", "outcome": "inactive"}
{"smiles": "O=C(O)CCCCCCCCCCCC(=O)O", "outcome": "inactive"}
{"smiles": "C=C(C)[C@H]1CC=C(C)C(=O)C1", "outcome": "inactive"}
{"smiles": "CCC(C)S", "note": "(stereo not given)", "outcome": "inactive"}
{"smiles": "CCC(=O)O[C@@H]1C[C@H]2CC[C@]1(C)C2(C)C", "outcome": "inactive"}
{"smiles": "Cc1ncc[nH]1", "outcome": "inactive"}
{"smiles": "CCN(CCN)c1cccc(C)c1", "outcome": "inactive"}
{"smiles": "Cc1cc(CCC(=O)OCCOCCOCCOC(=O)CCc2cc(C)c(O)c(C(C)(C)C)c2)cc(C(C)(C)C)c1O", "AC50": "23.3 µM (active)"}
{"smiles": "CCOc1ccc(N=Nc2ccc(C=Cc3ccc(N=Nc4ccc(OCC)cc4)cc3S(=O)(=O)O)c(S(=O)(=O)O)c2)cc1", "outcome": "inactive"}
{"smiles": "CCCCCC(C=O)=Cc1ccccc1", "outcome": "inactive"}
{"smiles": "CC(C)C(OC(=O)c1ccccc1)C(C)(C)COC(=O)c1ccccc1", "note": "(stereo not given)", "AC50": "2.45 µM (active)"}
{"smiles": "CCCCCCC(O)CCCCCCCCCCC(=O)O", "note": "(stereo not given)", "outcome": "inactive"}
{"smiles": "Oc1ccc2cc(SSc3ccc4cc(O)ccc4c3)ccc2c1", "outcome": "inactive"}
{"smiles": "O=C1OC[C@H](Cc2cccc(O)c2)[C@H]1Cc1cccc(O)c1", "AC50": "7.35 µM (active)"}
{"smiles": "C=C(C)[C@@H]1CC=C(C)C(=O)C1", "outcome": "inactive"}
{"smiles": "C=C(C)C(=O)OCCOCCOCCOC(=O)C(=C)C", "outcome": "inactive"}
{"smiles": "CCCCC1CCC(O)CC1", "note": "(stereo not given)", "outcome": "inactive"}
{"smiles": "C[C@H]1O[C@@H](O[C@H]2[C@@H](O)C[C@H](O[C@H]3[C@@H](O)C[C@H](O[C@H]4CC[C@@]5(C)[C@H](CC[C@@H]6[C@@H]5C[C@@H](O)[C@]5(C)[C@@H](C7=CC(=O)OC7)CC[C@]65O)C4)O[C@@H]3C)O[C@@H]2C)C[C@H](O)[C@@H]1O", "outcome": "inactive"}
{"smiles": "CCCCCCCCc1ccc(S(=O)(=O)O)cc1", "outcome": "inactive"}
